From PubChem BioAssay (NCI)
About 83,000 compounds went through this panel and 20% of them were active in at least one assay; those are over-represented in the sample as a whole.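 Single-concentration screen, 48 h exposure, 96-well plates. Endpoint: percent growth. Below 10 = active.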 A number with no mark means an inactive call. Activity calls are given as the source filed them.

What follows are molecules tested on M14 melanoma (assay: NCI-60 one-dose screen, 48 h (100 = growth as untreated, 0 = no growth, -100 = all killed)). Conditions: 10 µM unless noted.

Row | Structure (SMILES) | growth
1 | O=NN(Cc1cccnc1)C(=O)NC1CCCCC1 | 107%
2 | FC(F)(F)c1cccc(CNC2CCN(CCc3ccccc3)CC2)c1 | 49.2%
3 | COc1ccc(CCN2C(=O)/C(=C/c3ccc(C4Oc5ccccc5C5CC(c6cccc(OC)c6)=NN54)cc3)SC2=S)cc1 (stereo not drawn) | 97.1%
4 | COc1cc(-c2c3c(cn2S(=O)(=O)c2ccccc2)-c2nc(N)sc2CC3)cc(OC)c1OC | 34.4%
5 | CCC1=C[C@@H]2CN(C1)Cc1c([nH]c3ccccc13)[C@@](C(=O)OC)(c1cc3c(cc1OC)N(C)[C@H]1[C@@](O)(C(=O)OC)[C@H](OC(C)=O)[C@]4(CC)[C@@H]5C[C@@H]5CN5CC[C@]31[C@@H]54)C2 | -22.3% (active)
6 | O=C(O)CCCN1C(=O)C2C3CCC(C3)C2C1=O (stereo not drawn) | 105%
7 | CCOC(=O)CSc1c(-c2ccccc2)c2cc(Cl)ccc2[nH]c1=O | 104%
8 | COc1ccc(C2C3=C(COC3=O)N(CCO)c3cc4c(cc32)CCC4)cc1 (stereo not drawn) | 38%
9 | Cc1c(C(=O)OCCO)cc(-c2ccc(Cl)cc2)n1-c1ccc(Cl)cc1Cl | 55.6%
10 | NC1C(N)C(N)C1N (stereo not drawn) | 101%
11 | Oc1[nH]c2ccccc2c1N=Nc1nnc2n1N=C(c1ccccc1)CS2 | 99.1%
12 | O=NN(C(=O)NC1CCC(C(=O)O)CC1)C1CCC(C(=O)O)CC1 (stereo not drawn) | 104%
13 | Nc1ccc(-c2nn3c(CCC(=O)c4nc5ncccc5[nH]4)nnc3s2)c(O)c1 | 96.5%
14 | CCOc1ccc2c(c1)CN(Cc1ccc(Cl)cc1)CO2 | 55.6%
15 | CCN(CC)CCCNc1ccnc2cc3ccccc3cc12 | 81.9%
16 | Cc1ccc2cccc(Oc3ccc(Nc4ncnc5onc(-c6ccccc6)c45)cc3)c2n1 | 84%
17 | CCCc1c(C)c2sc(=O)[nH]c2[nH]c1=O | 108%
18 | CC(C)[C@H](NC(=O)Cn1cc(C(=O)O)nn1)C(=O)O | 108%
19 | CC1CCCCN1CCCNC(=O)c1ccc2c(c1)sc1nc(-c3ccc(F)cc3)cn12 (stereo not drawn) | 97.1%
20 | CN(C)c1ccc(/C=C/c2ccnc3c(O)cccc23)cc1 | -22.5% (active)

Row | Structure (SMILES) | growth
21 | NC(=O)CSc1nc(-c2ccc(F)cc2)cc(-c2ccco2)n1 | 98%
22 | Clc1ccc(COc2ccc(Nc3ncnc4onc(-c5ccccc5)c34)cc2)cc1 | 76%
23 | O=S1(=O)N(Cc2ccccc2)[C@@H](Cc2ccccc2)C2O[C@H]2[C@H](Cc2ccccc2)N1Cc1ccccc1 (stereo partly drawn) | 72.6%
24 | COc1cc(/C=C2\CN(C)C/C(=C\c3cc(CN4CCCC4)c(O)c(OC)c3)C2=O)cc(CN2CCCC2)c1O | 99.1%
25 | COc1cc(/C=C2\CN(S(=O)(=O)c3ccccc3)C/C(=C\c3cc(CN4CCCC4)c(O)c(OC)c3)C2=O)cc(CN2CCCC2)c1O | -19.2% (active)
26 | COc1ccc(-c2nc(N3CCN(C(=O)C4CCCCC4)CC3)c3c4c(sc3n2)CCCC4)cc1 | 29.9%
27 | Nc1cccc(Nc2cc(S(=O)(=O)O)c(N)c3c2C(=O)c2ccccc2C3=O)c1 | 103%
28 | CCCCNc1nc(NC(C)(C)C)nc(NC(C)(C)C)n1 | 57.5%
29 | COc1ccc(OC)c(NC(=O)/C(C#N)=C/c2ccco2)c1 | 99.2%
30 | O=c1oc2ccc(Br)cc2c(=O)n1-c1ccc(Cl)cc1F | -11.9% (active)
31 | COc1ccc(C2=NN(/C=C3\SC(=O)NC3=Nc3ccc(F)cc3)C(c3ccc(F)cc3)C2)cc1 (stereo not drawn) | 104%
32 | Nc1no[n+]([O-])c1-c1nnc2c(n1)-c1ccccc1C2=O | 18.9%
33 | C=CCN1C(=O)/C(=c2\sc3n(c2=O)NC2C(N=3)N(CC)C(=O)N2CC)c2ccccc21 (stereo not drawn) | 16.5%
34 | O=C1/C(=C/c2ccc(O)cc2)COc2ccc(O)cc21 | 102%
35 | COc1cc(/C=C/C(=O)c2c(C)nc3ccccc3c2/C=C/c2ccccc2)cc(OC)c1OC | -6.24% (active)
36 | O=c1oc2ccc(F)cc2c(=O)n1-c1ccc(Cl)cc1F | 5.11% (active)
37 | CC1(C)CC2(C)OC2C2(C1)N=NC(=Nc1ccccc1)O2 (stereo not drawn) | 65.4%
38 | CCN1C(=O)N(CC)C2Nn3c(s/c(=C4\C(=O)N(C(C)C)c5ccccc54)c3=O)=NC21 (stereo not drawn) | 21.9%
39 | O=c1c(-c2nc3ccccc3[nH]2)cc2ccccc2n1Cc1cn(Cc2ccc(F)cc2)nn1 | -20.7% (active)

These molecules were tested on HCT-15 colon in the same assay as above. Conditions: 10 µM unless noted.

Row | Structure (SMILES) | growth
40 | O=NN(Cc1cccnc1)C(=O)NC1CCCCC1 | 108%
41 | FC(F)(F)c1cccc(CNC2CCN(CCc3ccccc3)CC2)c1 | 86.8%
42 | COc1ccc(CCN2C(=O)/C(=C/c3ccc(C4Oc5ccccc5C5CC(c6cccc(OC)c6)=NN54)cc3)SC2=S)cc1 (stereo not drawn) | 102%
43 | COc1cc(-c2c3c(cn2S(=O)(=O)c2ccccc2)-c2nc(N)sc2CC3)cc(OC)c1OC | 27.5%
44 | CCC1=C[C@@H]2CN(C1)Cc1c([nH]c3ccccc13)[C@@](C(=O)OC)(c1cc3c(cc1OC)N(C)[C@H]1[C@@](O)(C(=O)OC)[C@H](OC(C)=O)[C@]4(CC)[C@@H]5C[C@@H]5CN5CC[C@]31[C@@H]54)C2 | 13.4%
45 | O=C(O)CCCN1C(=O)C2C3CCC(C3)C2C1=O (stereo not drawn) | 103%
46 | CCOC(=O)CSc1c(-c2ccccc2)c2cc(Cl)ccc2[nH]c1=O | 91.7%
47 | COc1ccc(C2C3=C(COC3=O)N(CCO)c3cc4c(cc32)CCC4)cc1 (stereo not drawn) | 37.3%
48 | Cc1c(C(=O)OCCO)cc(-c2ccc(Cl)cc2)n1-c1ccc(Cl)cc1Cl | 53.6%
49 | NC1C(N)C(N)C1N (stereo not drawn) | 109%
50 | Oc1[nH]c2ccccc2c1N=Nc1nnc2n1N=C(c1ccccc1)CS2 | 105%
51 | O=NN(C(=O)NC1CCC(C(=O)O)CC1)C1CCC(C(=O)O)CC1 (stereo not drawn) | 96.3%
52 | Nc1ccc(-c2nn3c(CCC(=O)c4nc5ncccc5[nH]4)nnc3s2)c(O)c1 | 95.8%
53 | CCOc1ccc2c(c1)CN(Cc1ccc(Cl)cc1)CO2 | 70%
54 | CCN(CC)CCCNc1ccnc2cc3ccccc3cc12 | 43.2%
55 | Cc1ccc2cccc(Oc3ccc(Nc4ncnc5onc(-c6ccccc6)c45)cc3)c2n1 | 43.4%
56 | CCCc1c(C)c2sc(=O)[nH]c2[nH]c1=O | 103%
57 | CC(C)[C@H](NC(=O)Cn1cc(C(=O)O)nn1)C(=O)O | 100%
58 | CC1CCCCN1CCCNC(=O)c1ccc2c(c1)sc1nc(-c3ccc(F)cc3)cn12 (stereo not drawn) | 104%
59 | CN(C)c1ccc(/C=C/c2ccnc3c(O)cccc23)cc1 | 26.7%

Row | Structure (SMILES) | growth
60 | NC(=O)CSc1nc(-c2ccc(F)cc2)cc(-c2ccco2)n1 | 107%
61 | Clc1ccc(COc2ccc(Nc3ncnc4onc(-c5ccccc5)c34)cc2)cc1 | 84.2%
62 | O=S1(=O)N(Cc2ccccc2)[C@@H](Cc2ccccc2)C2O[C@H]2[C@H](Cc2ccccc2)N1Cc1ccccc1 (stereo partly drawn) | 26.1%
63 | COc1cc(/C=C2\CN(C)C/C(=C\c3cc(CN4CCCC4)c(O)c(OC)c3)C2=O)cc(CN2CCCC2)c1O | 88%
64 | COc1cc(/C=C2\CN(S(=O)(=O)c3ccccc3)C/C(=C\c3cc(CN4CCCC4)c(O)c(OC)c3)C2=O)cc(CN2CCCC2)c1O | 50.3%
65 | COc1ccc(-c2nc(N3CCN(C(=O)C4CCCCC4)CC3)c3c4c(sc3n2)CCCC4)cc1 | 49.2%
66 | Nc1cccc(Nc2cc(S(=O)(=O)O)c(N)c3c2C(=O)c2ccccc2C3=O)c1 | 96.7%
67 | CCCCNc1nc(NC(C)(C)C)nc(NC(C)(C)C)n1 | 57.6%
68 | COc1ccc(OC)c(NC(=O)/C(C#N)=C/c2ccco2)c1 | 91.2%
69 | O=c1oc2ccc(Br)cc2c(=O)n1-c1ccc(Cl)cc1F | 0.07% (active)
70 | COc1ccc(C2=NN(/C=C3\SC(=O)NC3=Nc3ccc(F)cc3)C(c3ccc(F)cc3)C2)cc1 (stereo not drawn) | 98.9%
71 | Nc1no[n+]([O-])c1-c1nnc2c(n1)-c1ccccc1C2=O | -71.4% (active)
72 | C=CCN1C(=O)/C(=c2\sc3n(c2=O)NC2C(N=3)N(CC)C(=O)N2CC)c2ccccc21 (stereo not drawn) | 25%
73 | O=C1/C(=C/c2ccc(O)cc2)COc2ccc(O)cc21 | 75.9%
74 | COc1cc(/C=C/C(=O)c2c(C)nc3ccccc3c2/C=C/c2ccccc2)cc(OC)c1OC | -6.23% (active)
75 | O=c1oc2ccc(F)cc2c(=O)n1-c1ccc(Cl)cc1F | 7.49% (active)
76 | CC1(C)CC2(C)OC2C2(C1)N=NC(=Nc1ccccc1)O2 (stereo not drawn) | 9.91% (active)
77 | CCN1C(=O)N(CC)C2Nn3c(s/c(=C4\C(=O)N(C(C)C)c5ccccc54)c3=O)=NC21 (stereo not drawn) | 22.3%
78 | O=c1c(-c2nc3ccccc3[nH]2)cc2ccccc2n1Cc1cn(Cc2ccc(F)cc2)nn1 | 16.9%
